# Measurements as given in PubChem BioAssay AID588742 (Southern Research Specialized Biocontainment Screening …, 2011).
# About 410 (23%) of roughly 1,800 compounds were called active. No rule for the calls is given here. A selection follows. Results with a measured potency or affinity are listed apart.
# Assay: Vero cell cytotoxicity, cytotoxicity control for flavivirus capping enzyme inhibitors (AID 588742)
# Conditions: Vero cells viability, cytotoxicity counter-screen; series mostly up to 40 µM; viability: at the top concentration
row,SMILES,viability
1,Nc1cc2nsnc2cc1Br,86.3% (inactive)
2,COc1cccc(/C=C2\Oc3cc(OCC(=O)N4Cc5ccccc5C[C@H]4C(=O)O)ccc3C2=O)c1,111% (inactive)
3,O=C(N/N=C/c1ccc(N2CCOCC2)o1)c1cccc([N+](=O)[O-])c1,93.5% (inactive)
4,O=C(O)c1ccc(-n2nc(C(F)(F)F)c3c2-c2ccoc2CC3)cc1,83.3% (inactive)
5,O=C(NNc1cc(Br)c(O)c(Br)c1)c1ccccc1,92.3% (inactive)
6,O=C(Nc1cc(C(=O)Nc2ccccc2C(=O)O)cc(C(=O)Nc2ccccc2C(=O)O)c1)c1ccccc1,102% (inactive)
7,O=C(O)c1ccccc1-c1ccccc1C(=O)Nc1ccc2c(c1)C(=O)c1ccccc1-2,94.3% (inactive)
8,O=C(Nc1ccccc1C(=O)O)c1cccc(C(=O)Nc2ccccc2C(=O)O)c1,98.6% (inactive)
9,O=C(O)CCN1C(=O)/C(=C\c2cccc(OCc3ccccc3)c2)SC1=S,83.4% (inactive)
10,O=c1c(C(c2ccc(O)cc2)c2c(O)nc3n(c2=O)CCS3)c(O)nc2n1CCS2,102% (inactive)
11,O=C1CC(=Nc2ccc([N+](=O)[O-])cc2)NN1c1c(Cl)cc(Cl)cc1Cl,102% (inactive)
12,CCOC(=O)Cc1cc(=O)c2c(=O)n(-c3ccccc3)[nH]c2[nH]1,97.9% (inactive)
13,CCC1(C)Cc2c(C#N)c(N)sc(=S)c2CO1 (stereo not given),90.5% (inactive)
14,CC(=O)/C(=N/Nc1ccccc1)Sc1nnc(CCc2ccccc2)n1-c1ccccc1,97% (inactive)
15,CCc1nnc(NC(=O)CCC(=O)N2CCN(c3ccccn3)CC2)s1,98.1% (inactive)
16,CCOC(=O)Nc1sc(NS(=O)(=O)c2ccccc2)nc1C,93.1% (inactive)
17,CCc1nnc(NS(=O)(=O)c2ccc(NC(=S)NC(=O)/C=C/c3ccc(F)cc3)cc2)s1,87.5% (inactive)
18,CCc1nnc(NS(=O)(=O)c2ccc(NC(=S)NC(=O)/C=C/c3ccc(C(C)C)cc3)cc2)s1,87.8% (inactive)
19,CCC(=O)Nc1ccc2nc3c(=O)[nH]c(=S)[nH]c3nc2c1,93.2% (inactive)
20,C=CCOc1ccc(/C=C2\SC(=S)N(NS(=O)(=O)c3ccc(C)cc3)C2=O)cc1,95.5% (inactive)
21,O=C(CNc1cccc2ccccc12)N/N=C/c1ccc(C(=O)O)cc1,93.6% (inactive)
22,CCC1(c2ccccc2)NC(=S)N(c2cccc(C)c2C)N1 (stereo not given),99% (inactive)
23,O=C(O)/C=C/C(=O)c1ccc2c(c1)NC(=O)CO2,98% (inactive)
24,COc1cc(/C=C2/SC(=S)N(CC(=O)O)C2=O)ccc1OC(=O)c1cccs1,99.7% (inactive)
25,CC(C)C(=O)OC1CCS(=O)(=O)c2sccc21 (stereo not given),95.5% (inactive)

row,SMILES,viability
1,CCCc1nc(C)c2c(=O)[nH]c(-c3cc(S(=O)(=O)N4CCN(CC)CC4)ccc3OCC)nn12,97.8% (inactive)
2,COc1cccc(CNc2ccc(N3CCCCC3)cc2)c1OC,87.1% (inactive)
3,CCOc1c(Br)cc(CNc2ccc(N3CCN(C(C)=O)CC3)cc2)cc1OC,83.5% (inactive)
4,Cc1nn(-c2ccccc2)c(Cl)c1/C=C1\SC(=S)N(CCCCCC(=O)O)C1=O,87.3% (inactive)
5,CCOC(=O)c1c(C)oc2c1cc(NS(=O)(=O)c1ccc(C(=O)O)cc1)c1ccccc12,96.6% (inactive)
6,CCOc1cc(NS(=O)(=O)c2ccccc2)c(OCC)cc1NC(=O)c1ccco1,98.2% (inactive)
7,CC(=O)Nc1ccc(NS(=O)(=O)c2ccccc2)c2ccccc12,112% (inactive)
8,COC(=O)c1c(C)oc2c1cc(NS(=O)(=O)c1ccc(C(=O)O)cc1)c1ccccc12,96.5% (inactive)
9,COc1ccccc1/C=C1/C(=O)ON=C1C,98.1% (inactive)
10,Cc1ccc(N2C(=O)c3ccccc3C2C(=O)c2ccc(O)cc2O)cc1 (stereo not given),84.7% (inactive)
11,CC1=C(C#N)c2nc(N)c(C#N)c(C)c2/C1=C\c1ccc(OCC(=O)O)c(Cl)c1,94.5% (inactive)
12,NC(=S)c1cc2cc(Br)ccc2oc1=O,95.1% (inactive)
13,CC(=O)C(=Cc1cc(C)n(-c2ccccc2)c1C)C(C)=O,98.5% (inactive)
14,CCN(CCCNc1cc2c(c(N)c1S(=O)(=O)O)C(=O)c1ccccc1C2=O)c1ccccc1,80.3% (inactive)
15,CCC(=O)Nc1cc(C(=O)O)ccc1Sc1ccc(C)cc1,96.3% (inactive)
16,CCOC(=O)Cc1csc(NC(=O)NC2(C(F)(F)F)Oc3ccccc3O2)n1,99.8% (inactive)
17,O=C(O)CCCN1C(=O)/C(=C/C=C/c2ccco2)SC1=S,93.8% (inactive)
18,O=C(O)CCCN1C(=O)/C(=C\c2ccco2)SC1=S,106% (inactive)
19,O=S(=O)([O-])CCC[n+]1c(SCCCS(=O)(=O)O)sc2ccc(Cl)cc21,104% (inactive)
20,O=C(O)CSc1nc(-c2ccc(Cl)cc2)nc2c1oc1ccccc12,90.5% (inactive)
21,O=C(O)c1ccccc1NS(=O)(=O)c1cccc(NS(=O)(=O)c2cc(Br)ccc2Br)c1,95.6% (inactive)
22,O=C(O)COc1ccccc1/C=N/Nc1ccc(S(=O)(=O)Nc2ccc(Cl)cc2)cc1[N+](=O)[O-],100% (inactive)
23,O=C(NNS(=O)(=O)c1ccc([N+](=O)[O-])cc1)c1ccc2ccccc2c1O,95.5% (inactive)
24,N#C/C(=C\c1ccccc1)C(=O)NNS(=O)(=O)c1cccc([N+](=O)[O-])c1,92% (inactive)
25,CCc1ccc(S(=O)(=O)Nc2ccc(O)c3ccccc23)cc1,100% (inactive)

row,SMILES,viability
1,O=S(=O)(Nc1ccc(O)c2ccccc12)c1ccc(F)cc1,95.8% (inactive)
2,O=C(O)CSc1c(O)c2ccccc2[nH]c1=O,105% (inactive)
3,Cc1nnc(SCC2=C(C(=O)O)N3C(=O)C(NC(=O)c4cccc(F)c4F)C3SC2)s1 (stereo not given),112% (inactive)
4,CC1(OC(=O)CCc2ccccc2)C(=O)C=C2C=C(c3ccc(C#N)cc3)N(Cc3ccccc3)C=C2C1=O (stereo not given),86.1% (inactive)
5,O=C1NN(c2cccc(Br)c2)C(=O)/C1=C/c1ccc(-c2cc([N+](=O)[O-])ccc2O)o1,104% (inactive)
6,Cc1ccc([C@@H]2CC=C(C(=O)O)[C@H](c3ccc(Br)cc3)N2S(=O)(=O)c2ccccc2C)cc1,83% (inactive)
7,CCCc1cc(=O)oc2c(CN3CCCC3)c(O)c(Cl)cc12,102% (inactive)
8,Cc1ccc(CSc2nnc3c(n2)OC2(Nc4ccccc4-3)C(=O)Nc3ccc(F)cc32)cc1 (stereo not given),94.7% (inactive)
9,CCN(CCCNC(=O)CCc1nc(-c2ccc(OC)cc2)no1)c1cccc(C)c1,83.7% (inactive)
10,CCN(CC)c1ccc(C2C3CCCCC3(O)CCN2CC(=O)N2CCCCC2)cc1 (stereo not given),91.2% (inactive)
11,CCN(/N=C/c1ccc(N(C)C)cc1)c1nc2ccccc2[nH]1,99% (inactive)
12,COc1ccccc1NS(=O)(=O)c1ccc(N/N=C/c2ccccc2OCC(=O)O)c([N+](=O)[O-])c1,94.2% (inactive)
13,O=C1NN(c2cccc(Br)c2)C(=O)/C1=C\c1ccccc1,95.5% (inactive)
14,N#CC1C(=O)c2ccccc2C1c1ccccc1 (stereo not given),90.6% (inactive)
15,CCCCCCn1c(=O)c(-c2ccccc2)c(O)c2ccccc21,102% (inactive)
16,COc1ccc(S(=O)(=O)CC(=O)c2cc3cc(Br)ccc3oc2=O)cc1,108% (inactive)
17,CCOc1ccc(/C=C/c2[nH]c(=O)[nH]c(=O)c2[N+](=O)[O-])cc1,118% (inactive)
18,COc1ccc(OC)c(/C=C2\SC(=S)N(NS(=O)(=O)c3ccc(C)cc3)C2=O)c1,97.1% (inactive)
19,O=C(CC(Nc1ccccc1Cl)C(=O)O)c1ccccc1 (stereo not given),122% (inactive)
20,CCCOC(=O)c1c(NC(=O)C2C3C=CC(C3)C2C(=O)O)sc2c1CCC(C)C2 (stereo not given),106% (inactive)
21,N#CCC(=O)N/N=C/c1ccc(OCC(=O)Nc2ccc(F)cc2)cc1,92.9% (inactive)
22,COC(=O)C1=C(C(=O)OC)C(c2ccccc2O)c2sc(=O)[nH]c2S1 (stereo not given),104% (inactive)
23,O=c1[nH]c(/C=C\c2ccc(O)c(O)c2)nc(O)c1[N+](=O)[O-],97.7% (inactive)
24,Cc1c(N=C2C=C(Br)C(=O)C(Br)=C2)c(=O)n(-c2ccccc2)n1C,93.4% (inactive)
25,Cc1c(N2C(=O)/C(=C3\C(=O)N(CC(=O)O)c4ccccc43)SC2=S)c(=O)n(-c2ccccc2)n1C,108% (inactive)

row,SMILES,viability
1,COc1ccccc1/C=C1\SC(=S)N(NS(=O)(=O)c2ccccc2)C1=O,84.4% (inactive)
2,COc1ccc(S(=O)(=O)Nc2cc3c4c(c2)C(C)C(=O)N4CCC3)cc1OC (stereo not given),95.1% (inactive)
3,CC(=O)N1CCN(c2ccc(NCc3cccc(C)c3)cc2)CC1,94.1% (inactive)
4,N#C/C(=C\c1ccc(C#N)cc1)C(=O)c1ccccc1,105% (inactive)
5,O=C1c2ccccc2C(=O)c2c1cccc2N(CCO)CCO,90.7% (inactive)
6,O=C1C(=NO)CCc2ccccc21,91.2% (inactive)
7,CCn1c2ccccc2c2cc(NC(=O)c3ccc(Br)o3)ccc21,93% (inactive)
8,CCCCCCSc1nc(O)c(C2OC(=O)c3c2ccc(OC)c3OC)c(=O)n1-c1ccccc1 (stereo not given),96.6% (inactive)
9,c1cc2c(cc1NC1CCCCCC1)OCO2,107% (inactive)
10,O=C(O)c1[nH]c2ccccc2c1C(c1cc(Cl)cc([N+](=O)[O-])c1O)c1c(C(=O)O)[nH]c2ccccc12,99.4% (inactive)
11,O=C(O)c1cc(N/N=C/c2ccc(-c3ccccc3)cc2)ccc1Cl,101% (inactive)
12,O=C(O)CN1C(=O)/C(=C\c2cc([N+](=O)[O-])ccc2OCc2ccccc2Cl)SC1=S,99.2% (inactive)
13,O=C(O)CCCN1C(=O)/C(=C\c2ccccc2OCc2ccccc2)SC1=S,100% (inactive)
14,O=C(O)CN1C(=O)/C(=C\c2ccccc2OCc2ccc(Cl)cc2)SC1=S,94.9% (inactive)
15,O=C(O)CN1C(=O)/C(=C\c2ccccc2OCc2ccccc2)SC1=S,91% (inactive)
16,CC1=C/C(=C(\c2cc(C)c(O)c(Br)c2)c2ccccc2S(=O)(=O)O)C=C(Br)C1=O,80.3% (inactive)
17,Cc1ccc(S(=O)(=O)N2CCC(C(=O)OC(C)C(=O)NC3CCCCC3C)CC2)cc1C (stereo not given),91.4% (inactive)
18,CN(C)c1ccc2cc(S(=O)(=O)O)cc(O)c2c1,97.7% (inactive)
19,Cc1nc2ccccc2c2oc(C(=O)Nc3ccc4c(c3)OCCO4)cc12,92% (inactive)
20,Cc1cc([N+](=O)[O-])ccc1N1C(=O)c2ccc(C(=O)Nc3ccccc3C(=O)O)cc2C1=O,100% (inactive)
21,O=[N+]([O-])c1ccc(S(=O)(=O)Nc2nc(-c3ccccc3)cs2)cc1,103% (inactive)
22,Nc1nn2c(-c3ccccc3)cc(=O)[nH]c2c1N=Nc1ccc(O)cc1,91.5% (inactive)
23,O=C(O)c1ccc(N=N/C(=N\Nc2ccc(C(=O)O)cc2)c2ccccc2)cc1,98.1% (inactive)
24,O=C(O)CN1C(=O)/C(=C2\C(=O)N(Cc3ccccc3Cl)c3ccccc32)SC1=S,120% (inactive)
25,Cc1c(N)cc(N)cc1C(=O)O,105% (inactive)
